Screening results from PubChem.
ALR H2O2 inh: blocks human ALR sulfhydryl oxidase activity; P55789; hit rate 3.8% among 290,000; purified ALR, DTT oxidation, H2O2 HRP-luminol luminescence; inhibition, % (no concentration beside the values);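 active = mean replicate inhibition above about 79%, with every replicate also reaching it, limit read from the data; inconclusive = only one of the two criteria met; inactive = mean below limit and not every replicate reaching it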
Target sequence (P55789 whole entry, looked up): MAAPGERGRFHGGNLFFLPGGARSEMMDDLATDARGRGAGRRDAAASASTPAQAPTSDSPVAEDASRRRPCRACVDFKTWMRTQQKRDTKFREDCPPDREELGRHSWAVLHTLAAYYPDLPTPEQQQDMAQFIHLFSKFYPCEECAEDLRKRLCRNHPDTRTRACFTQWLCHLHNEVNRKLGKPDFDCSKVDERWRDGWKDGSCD
Efflux pump mplx: inhibitors of Candida antifungal efflux pumps expressed in yeast. S. cerevisiae Candida pump triplex, Nile Red efflux. inhibition, % at 10 µM. hit rate 0.44% among 330,000;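 active = plate passing quality check with inhibition over a set limit, or well fluorescence over plate mean plus 4 SD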;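 note: Nile Red retained in pooled yeast measured as flow cytometry median fluorescence; higher means more Nile Red kept so more efflux inhibition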
eIF4H FP inh: inhibitors of RNA binding by human eIF4H. inhibition, % at 35 µM. Q15056. eIF4H fluorescence polarization binding assay. hit rate 0.94% among 290,000;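 note: calls also rest on retests at 20 µM and on dose response follow-up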
SUMO HTRF inh: blocks human SUMOylation mediated by UBC9; AID 2006; hit rate 0.36% among 290,000; inhibition, % at 35 µM; P63279; HTRF SUMOylation assay, SAE1/SAE2 + UBC9, in vitro; in the data active = inhibition above about 50%, passing the limit was not always enough; inconclusive = no clear call, values can overlap the other calls
Target sequence (P63279 whole entry, looked up): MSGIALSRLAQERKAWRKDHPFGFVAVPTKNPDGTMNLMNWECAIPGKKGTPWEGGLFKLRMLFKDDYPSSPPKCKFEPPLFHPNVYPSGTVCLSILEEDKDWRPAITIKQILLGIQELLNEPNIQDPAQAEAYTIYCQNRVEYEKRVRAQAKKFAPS
PABP polyA inh: blocks human PABP binding to poly(A) RNA; P11940; fluorescence polarization; inhibition, % at 35 µM; hit rate 1% among 290,000;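 note: calls also rest on retests at 20 µM and on dose response follow-up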
MLLE-PAM2 inh: blocks PAM2 peptide binding to the PABP1 MLLE domain. inhibition, % at 20 µM. hit rate 0.36% among 360,000. AID 588489. GST-MLLE / FITC-PAM2 fluorescence polarization. P11940; in the data active = inhibition above about 35%, passing the limit was not always enough
Hits are given with their value; n = inactive; u = inconclusive; x = no result shown. Hits are enriched below; roughly 4.7% of the tested compounds scored in any of these assays. Unless noted, the rule behind the calls is not given here.

SMILES | ALR H2O2 inh | Efflux pump mplx | eIF4H FP inh | SUMO HTRF inh | PABP polyA inh | MLLE-PAM2 inh
CCOC(=O)c1ccc(N2C(=O)C3CCCN3C2=S)cc1 (stereo unspecified) | x | n | x | x | x | n
COc1ccc(NC(C)=[N+](C)CCNS(=O)(=O)c2ccc(Cl)cc2)cc1Cl | n | n | x | n | x | n
O=C(O)CCn1c(SCCOc2ccccc2)nc2ccccc21 | n | n | n | n | n | n
Cc1ccc2c(c1)c1c(n2CC(O)CNC(CO)(CO)CO)CCCC1 (stereo unspecified) | 96 | n | n | n | n | n
Cc1oc(C(=O)O)cc1COc1cccc2cccnc12 | n | n | 92 | n | n | n
CCCCOc1ccc(/C(N)=N/O)cc1 | 99.0 | n | n | n | n | n
CC(C)NC(=O)C(c1ccc(F)cc1)N(C(=O)CCC(=O)Nc1ccccn1)C1CCCC1 (stereo unspecified) | n | n | n | n | n | n
CC(C)c1ccc(NC(=O)C2CCCN(S(=O)(=O)c3cnc[nH]3)C2)cc1 (stereo unspecified) | 91 | n | n | n | n | n
COc1ccc(-n2cc(-c3ccccc3)[nH]c2=S)cc1 | 85.1 | n | n | n | n | n
Cc1ccc(C(=O)CSc2nnc(-c3cccs3)n2C)o1 | n | n | n | n | n | n
NC(=O)CSc1nc(O)cc(=O)n1-c1ccccc1 | n | n | n | n | n | n
CN(c1ccccc1)S(=O)(=O)c1cccc(NC(=O)C2=NN(c3ccccc3)C(=O)CC2)c1 | n | n | x | x | x | n
Cn1cnc([N+](=O)[O-])c1Sc1ccc(C(C)(C)C)cc1 | n | n | n | n | n | n
CN(c1ccccc1C(=O)N1CCN(c2ccccc2)CC1)S(C)(=O)=O | 87 | n | n | n | n | n
C[N+]1(CC(=O)OCCCc2ccccc2)CCCC1 | n | n | n | n | n | n
Cc1c(C(=O)N2CCN(c3ccc([N+](=O)[O-])cc3)CC2)sc2ncn(CC(=O)N3CCOCC3)c(=O)c12 | n | n | n | n | n | n
Nn1c(Cc2ccccc2)n[nH]c1=S | 95 | n | n | n | n | n
O=C(NCc1ccccc1C(F)(F)F)C1CCC(=O)N(C2CC2)C1 (stereo unspecified) | n | n | n | n | n | n
COc1cc(/C=N\NC(=O)CC(=O)NCCc2ccccc2)ccc1O | 99 | n | n | n | n | n
CC(=O)NNC(=O)c1[nH]c2ccc(Br)cc2c1-c1ccccc1 | 96.9 | n | n | n | n | n
CCCCC(NC(=O)COc1cc2c(c3oc(=O)cc(C)c13)CCC(C)(C)O2)C(=O)O (stereo unspecified) | n | n | n | n | n | n
CCn1c2ccc(C)cc2c2nnc(NN)nc21 | 98.8 | n | n | n | n | n
Cc1c(C(=O)N2CCCCC2)oc2ccc(Br)cc12 | n | n | x | x | x | n
COc1ccc(NC(=O)CSc2nc(-c3ccco3)nc3cc(=O)[nH]n23)cc1Cl | 99.1 | n | n | n | n | n
CCOc1cc(/C=C2/NC(=O)NC2=O)cc([N+](=O)[O-])c1O | 94 | n | n | n | n | n
SMILES | ALR H2O2 inh | Efflux pump mplx | eIF4H FP inh | SUMO HTRF inh | PABP polyA inh | MLLE-PAM2 inh
O=C(O)C1=C(C(=O)Nc2cc(C(F)(F)F)ccc2Cl)CCCC1 | n | n | n | n | n | n
OCCN1CCN(CCCN2c3ccccc3Sc3ccc(Cl)cc32)CC1 | 99 | n | n | n | n | n
O=C(O)CN1C(=O)/C(=C\c2cc(Br)ccc2OCc2ccc(Cl)cc2)SC1=S | 98 | n | n | n | n | n
Nc1nc(Sc2ccc(C(F)(F)F)cc2[N+](=O)[O-])n[nH]1 | n | n | n | n | n | n
Cc1nnc(SCC(=O)Nc2ccc(OC(F)F)c(Cl)c2)n(N)c1=O | 99 | n | x | x | x | n
COc1ccc(CNC(=O)c2sc(=O)n(Cc3ccccc3OC)c2C)cc1 | x | x | x | x | x | n
CCOC(=O)c1ccc(NC(=O)C2CCN(S(=O)(=O)c3c(C)nn(C)c3C)CC2)cc1 | 98 | n | n | n | n | n
CC(C)c1ccc(NC2=CC(=O)CC(C)(C)C2)cc1 | x | n | n | n | n | n
COCc1cccc(-c2csc(C(O)c3cccc(OC)c3)n2)c1 (stereo unspecified) | x | x | x | x | x | n
O=C(COC(=O)c1cncc(Br)c1)NCc1ccccc1Cl | n | n | n | n | 63 | n
CCn1ccnc1C(O)c1ccc(N(C)C)cc1 (stereo unspecified) | 99 | n | n | n | n | n
Cc1cccc(Nc2nnc(SCC3CCCCO3)s2)c1C (stereo unspecified) | n | n | 1.8 | n | n | n
Cc1ccc(NC(=O)c2ccc3nc(N4CCOCC4)sc3c2)c(Cl)c1 | n | n | n | n | n | n
CON/C=N/C(=S)Nc1ncc(C(F)(F)F)cc1Cl | n | n | n | n | n | 42
O=C1SC(SCc2ccccc2Cl)=N/C1=C\c1ccc(C(=O)O)cc1 | 101 | n | n | n | n | n
COc1cc(OC)c2ccc(=O)oc2c1C(CC(=O)N1CCCC(C)C1)c1ccc2c(c1)OCO2 (stereo unspecified) | n | n | n | n | n | n
CC(/C=C/c1ccc(N(C)C)cc1)=N\N=C(/N)SC1CC(=O)N(c2ccc(C(=O)O)cc2)C1=O (stereo unspecified) | 99.6 | n | u | n | n | n
Cc1cccc(-c2nnc3n2N=C(c2ccccc2)CS3)c1 | n | n | n | n | n | n
O=C1c2ccccc2NC(c2ccc(-c3cccc([N+](=O)[O-])c3)o2)N1O (stereo unspecified) | 89.6 | n | n | n | n | n
CCOC(=O)c1ccc(S(=O)(=O)Nc2cc(C(=O)O)ccc2Cl)cc1 | 99 | n | n | n | n | n
O=C(O)c1ccc(O)c(N2C(=O)Nc3ccccc3N2O)c1 | n | n | 53.4 | n | 6.5 | n
COc1ccccc1-c1cc(C(F)(F)F)nc(S(C)(=O)=O)n1 | 91.3 | n | n | n | n | n
COc1ccccc1N1CCN(C(=O)c2ccc(Cl)c(S(=O)(=O)N3CCOCC3)c2)CC1 | n | n | n | n | n | n
CCNC(=S)/C(=C(/[O-])c1ccc([N+](=O)[O-])cc1)[n+]1ccccc1 | 99.0 | n | n | n | n | n
COc1cc(/C=C/C(=O)OCC(=O)NC(=O)NC(C)(C)C)ccc1O | 99 | n | n | n | n | n
SMILES | ALR H2O2 inh | Efflux pump mplx | eIF4H FP inh | SUMO HTRF inh | PABP polyA inh | MLLE-PAM2 inh
O=C(CCNS(=O)(=O)c1ccc(Br)cc1)N1CCCCCCC1 | n | n | x | x | x | n
Cc1nc2cc(N)ccc2n1-c1ccccc1 | 99 | n | n | n | n | n
Oc1ccc(N=Nc2ccccc2)cc1 | 98.8 | n | n | n | n | n
Cc1nc(-c2ccccc2)cc(-c2ccccc2)n1 | n | n | x | x | x | n
CN1C(=O)C2C(c3ccc(N(C)C)cc3)=NN(Cc3ccccc3)C2C1=O (stereo unspecified) | 99 | n | n | n | n | n
CCOC(=O)c1cccc(C2=CC(=O)C[C@H](c3ccc(OC)c(OC)c3)C2)c1 | n | n | x | x | x | n
O=C(CCSc1ccccc1)N1CCN(c2ccccc2)CC1 | 91 | n | n | n | n | n
CCN(CCCNC(=O)C1CCN(S(=O)(=O)c2c(C)[nH]c(=O)[nH]c2=O)CC1)c1cccc(C)c1 | x | n | n | n | n | n
CN(C(=O)c1cccc(NC(=O)Cc2ccc(NC(=O)C3CCN(C(=O)CCc4ccccc4)CC3)cc2)c1)C1CCC1 | x | x | x | x | x | n
COc1ccc(-c2csc(-c3[nH]cnc3N)n2)cc1 | n | n | n | n | n | n
S=c1[nH]nc(COc2ccc3ccccc3c2)o1 | n | n | n | n | n | n
CC1(C)Oc2cc3oc(-c4cc(O)cc(O)c4)cc3cc2CC1O (stereo unspecified) | 99 | n | x | x | x | n
